About 79,000 compounds went through this panel and 15% of them were active in at least one assay; those are over-represented in the sample as a whole. Unmarked numbers belong to inactive results. Active and inactive are the calls of the source. Rule as the data show it: active = growth inhibition above about 70%; inactive = the rest.

Experiment [1] can be described thus: NCI Yeast Anticancer Drug Screen. Data for the rad50 strain (AID 155).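 Also: 0% = growth of vehicle-only cultures of the same strain.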 The conditions noted are these: S. cerevisiae rad50 strain growth inhibition, stronger effect = higher value. In short, it runs like this: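 Readout: growth inhibition relative to vehicle-treated cultures. Compound exposure was carried out in a genetically defined yeast strain deficient in DNA damage repair.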

Experiment [2] is described as follows: NCI Yeast Anticancer Drug Screen. Data for the mec2-1 strain (AID 157). The conditions noted are these: S. cerevisiae mec2-1 strain, stronger effect = higher value. In outline: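 Yeast mec2-1 mutant treated with compound. Readout: growth inhibition vs vehicle controls.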
Experiment [3] can be described thus: NCI Yeast Anticancer Drug Screen. Data for the sgs1 mgt1 strain (AID 161).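 Also: 0% = growth of cultures given vehicle only.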 The conditions noted are these: S. cerevisiae sgs1 mgt1 strain, stronger effect = higher value. In outline:
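Inhibition of yeast growth, normalised to vehicle-treated controls, is reported for a strain bearing genetic alterations in DNA damage repair.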

Experiment [4] can be described thus: NCI Yeast Anticancer Drug Screen. Data for the cln2 rad14 strain (AID 165).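 Also: 0% = growth equal to vehicle treated cultures.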 The conditions noted are these: S. cerevisiae cln2 rad14 strain, stronger effect = higher value. In short, it runs like this: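 cln2 rad14 yeast strain; compound exposure; growth inhibition read vs vehicle controls.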
A short description of experiment [5]: NCI Yeast Anticancer Drug Screen. Data for the bub3 strain (AID 167). The conditions noted are these: S. cerevisiae bub3 mutant strain, stronger effect = higher value. In outline:
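Readout: yeast growth inhibition, expressed relative to vehicle-only wells. The test organism is a mutant strain from a panel with lesions in DNA repair or checkpoint genes.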

The nature of experiment [6]: NCI Yeast Anticancer Drug Screen. Data for the mlh1 rad18 strain (AID 175). The conditions noted are these: S. cerevisiae mlh1 rad18 strain growth inhibition, stronger effect = higher value. In outline:
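Yeast w/ defined DNA-repair lesions; compound exposure; growth vs vehicle controls → % inhibition.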

Where [7] appears, read: at 5.0 µM (retest, dose inferred, filed as 0.5).
Where [8] appears, read: at 50.0 µM (retest, dose inferred, filed as 5.0).

For `C/C=C/CSc1cc(NC(=S)c2ccsc2C)ccc1Cl`, the growth inhibition in experiment [1] (setting [7]) was -6%; in experiment [1] (setting [8]) it was 83% (active); in experiment [1] (at 50.0 µM), 88.2% (active); in experiment [2] (setting [7]) it was -1%; in experiment [2] (setting [8]) it was 82% (active); in experiment [2] (at 50.0 µM) it was 85.8% (active). The growth inhibition in experiment [3] (setting [7]) was 43%; in experiment [3] (setting [8]), 88% (active); in experiment [3] (at 50.0 µM), 91.2% (active); in experiment [4] (setting [7]) it was -19%; in experiment [4] (setting [8]), 80% (active); in experiment [4] (at 50.0 µM), 84.3% (active). The growth inhibition was -2% in experiment [5] (setting [7]); 88% (active) in experiment [5] (setting [8]); 88.6% (active) in experiment [5] (at 50.0 µM); 6% in experiment [6] (setting [7]); 89% (active) in experiment [6] (setting [8]); 86.8% (active) in experiment [6] (at 50.0 µM).

Regarding `N#CC(Nc1cccc(C(F)(F)F)c1)c1ccccc1C(F)(F)F` (stereo not given), the growth inhibition in experiment [1] (setting [7]) was -4%; in experiment [1] (setting [8]) it was 97% (active); in experiment [1] (at 50.0 µM), 86% (active); in experiment [2] (setting [7]), 3%; in experiment [2] (setting [8]), 97% (active); in experiment [2] (at 50.0 µM), 92% (active). The growth inhibition in experiment [3] (setting [7]) was -11%; in experiment [3] (setting [8]), 97% (active); in experiment [3] (at 50.0 µM), 90.1% (active); in experiment [4] (setting [7]) it was 25%; in experiment [4] (setting [8]) it was 46%; in experiment [4] (at 50.0 µM), 89% (active). The growth inhibition in experiment [5] (setting [7]) was 10%; in experiment [5] (setting [8]), 97% (active); in experiment [5] (at 50.0 µM) it was 90.5% (active); in experiment [6] (setting [7]), -12%; in experiment [6] (setting [8]), 98% (active); in experiment [6] (at 50.0 µM), 84.8% (active).

As to `O=C(OCc1ccccc1)c1ccc(O)cc1`, the growth inhibition in experiment [1] (setting [7]) was 6%; in experiment [1] (setting [8]) it was 79% (active); in experiment [1] (at 50.0 µM), 96.8% (active); in experiment [2] (setting [7]), -1%; in experiment [2] (setting [8]) it was 85% (active); in experiment [2] (at 50.0 µM) it was 98.3% (active). In addition, the growth inhibition in experiment [3] (setting [7]) was 1%; in experiment [3] (setting [8]), 64%; in experiment [3] (at 50.0 µM), 98.5% (active); in experiment [4] (setting [7]) it was 2%; in experiment [4] (setting [8]), 39%; in experiment [4] (at 50.0 µM), 85.8% (active). Also, the growth inhibition in experiment [5] (setting [7]) was 9%; in experiment [5] (setting [8]), 91% (active); in experiment [5] (at 50.0 µM) it was 97.8% (active); in experiment [6] (setting [7]), 2%; in experiment [6] (setting [8]), 88% (active); in experiment [6] (at 50.0 µM), 99% (active).

With `CC(O)C(NC(=O)OCc1ccccc1)C(=O)OC(c1ccccc1)c1ccccc1` (stereo not given), the growth inhibition was 0% in experiment [1] (setting [7]); 95% (active) in experiment [1] (setting [8]); 98% (active) in experiment [1] (at 50.0 µM); 17% in experiment [2] (setting [7]); 99% (active) in experiment [2] (setting [8]); 97.8% (active) in experiment [2] (at 50.0 µM). The growth inhibition was -23% in experiment [3] (setting [7]); 98% (active) in experiment [3] (setting [8]); 97.5% (active) in experiment [3] (at 50.0 µM); -3% in experiment [4] (setting [7]); 96% (active) in experiment [4] (setting [8]); 97% (active) in experiment [4] (at 50.0 µM). The growth inhibition was 2% in experiment [5] (setting [7]); 97% (active) in experiment [5] (setting [8]); 97.3% (active) in experiment [5] (at 50.0 µM); 10% in experiment [6] (setting [7]); 97% (active) in experiment [6] (setting [8]); 96.5% (active) in experiment [6] (at 50.0 µM).

With `CC(SC1=CC(=O)c2c(O)ccc(O)c2C1=O)C(=O)O` (stereo not given), the growth inhibition in experiment [1] (setting [7]) was 9%; in experiment [1] (setting [8]), -19%; in experiment [1] (at 50.0 µM) it was 22.6%; in experiment [2] (setting [7]), -4%; in experiment [2] (setting [8]) it was -2%; in experiment [2] (at 50.0 µM), 11.8%. The growth inhibition in experiment [3] (setting [7]) is 19%; in experiment [3] (setting [8]), 5%; in experiment [3] (at 50.0 µM) it was 19.9%; in experiment [4] (setting [7]), -5%; in experiment [4] (setting [8]), -6%; in experiment [4] (at 50.0 µM), -27.6%. The growth inhibition in experiment [5] (setting [7]) was -6%; in experiment [5] (setting [8]), -5%; in experiment [5] (at 50.0 µM) it was 4%; in experiment [6] (setting [7]), -5%; in experiment [6] (setting [8]) it was -6%; in experiment [6] (at 50.0 µM), 25.1%.

For `CCCC/C(=N/Nc1ccc([N+](=O)[O-])cc1)C(=O)O`, the growth inhibition is 14% in experiment [1] (setting [7]); 97% (active) in experiment [1] (setting [8]); 71.5% (active) in experiment [1] (at 50.0 µM); 8% in experiment [2] (setting [7]); 95% (active) in experiment [2] (setting [8]); 24.3% in experiment [2] (at 50.0 µM). Also, the growth inhibition in experiment [3] (setting [7]) is 14%; in experiment [3] (setting [8]), 97% (active); in experiment [3] (at 50.0 µM), 75% (active); in experiment [4] (setting [7]), -3%; in experiment [4] (setting [8]), 60%; in experiment [4] (at 50.0 µM) it was 24.5%. For the same molecule, the growth inhibition in experiment [5] (setting [7]) was 18%; in experiment [5] (setting [8]), 98% (active); in experiment [5] (at 50.0 µM), 82% (active); in experiment [6] (setting [7]), 21%; in experiment [6] (setting [8]), 98% (active); in experiment [6] (at 50.0 µM), 57.4%.

For `OC(C1CCC=NN1C(O)(C(F)(F)F)C(F)(F)F)(C(F)(F)F)C(F)(F)F` (stereo not given), the growth inhibition in experiment [1] (setting [7]) is 8%; in experiment [1] (setting [8]), 86% (active); in experiment [1] (at 50.0 µM) it was 89.7% (active); in experiment [2] (setting [7]), -3%; in experiment [2] (setting [8]), 71% (active); in experiment [2] (at 50.0 µM), 83.1% (active). For the same molecule, the growth inhibition was -2% in experiment [3] (setting [7]); 69% in experiment [3] (setting [8]); 87.7% (active) in experiment [3] (at 50.0 µM); 12% in experiment [4] (setting [7]); 58% in experiment [4] (setting [8]); 78.8% (active) in experiment [4] (at 50.0 µM). The growth inhibition is -6% in experiment [5] (setting [7]); 78% (active) in experiment [5] (setting [8]); 92.5% (active) in experiment [5] (at 50.0 µM); 9% in experiment [6] (setting [7]); 87% (active) in experiment [6] (setting [8]); 94% (active) in experiment [6] (at 50.0 µM).

On to `NC(=O)C(=O)N/N=C/c1ccc([N+](=O)[O-])o1`, for which the growth inhibition is 14% in experiment [1] (setting [7]); 49% in experiment [1] (setting [8]); 32.4% in experiment [1] (at 50.0 µM); 6% in experiment [2] (setting [7]); 31% in experiment [2] (setting [8]); 25.4% in experiment [2] (at 50.0 µM). Moreover, the growth inhibition in experiment [3] (setting [7]) is 2%; in experiment [3] (setting [8]) it was 42%; in experiment [3] (at 50.0 µM), 71.7% (active); in experiment [4] (setting [7]), -1%; in experiment [4] (setting [8]), 18%; in experiment [4] (at 50.0 µM) it was 2.8%. Further, the growth inhibition is 37% in experiment [5] (setting [7]); 35% in experiment [5] (setting [8]); 14.3% in experiment [5] (at 50.0 µM); 16% in experiment [6] (setting [7]); 65% in experiment [6] (setting [8]); 56.1% in experiment [6] (at 50.0 µM).

As for `C=Nc1ccc2ccccc2c1Cc1c(O)ccc2ccccc12`, the growth inhibition in experiment [1] (setting [7]) was 7%; in experiment [1] (setting [8]), 99% (active); in experiment [1] (at 50.0 µM), 97.2% (active); in experiment [2] (setting [7]), 12%; in experiment [2] (setting [8]), 99% (active); in experiment [2] (at 50.0 µM), 97.2% (active). For the same molecule, the growth inhibition in experiment [3] (setting [7]) was 8%; in experiment [3] (setting [8]) it was 99% (active); in experiment [3] (at 50.0 µM) it was 97.4% (active); in experiment [4] (setting [7]), -8%; in experiment [4] (setting [8]) it was 99% (active); in experiment [4] (at 50.0 µM), 96.5% (active). The growth inhibition in experiment [5] (setting [7]) was 1%; in experiment [5] (setting [8]), 99% (active); in experiment [5] (at 50.0 µM), 97.5% (active); in experiment [6] (setting [7]) it was 11%; in experiment [6] (setting [8]), 99% (active); in experiment [6] (at 50.0 µM), 96.7% (active).

For the molecule `C/C(=N\NC(N)=S)c1ccc(C2CCCCC2)cc1`, the growth inhibition was 73% (active) in experiment [1] (setting [7]); 97% (active) in experiment [1] (setting [8]); 97.2% (active) in experiment [1] (at 50.0 µM); 68% in experiment [2] (setting [7]); 98% (active) in experiment [2] (setting [8]); 95.7% (active) in experiment [2] (at 50.0 µM). In addition, the growth inhibition in experiment [3] (setting [7]) is 88% (active); in experiment [3] (setting [8]) it was 99% (active); in experiment [3] (at 50.0 µM), 98.2% (active); in experiment [4] (setting [7]), 61%; in experiment [4] (setting [8]) it was 97% (active); in experiment [4] (at 50.0 µM), 97% (active). For the same molecule, the growth inhibition in experiment [5] (setting [7]) was 60%; in experiment [5] (setting [8]), 97% (active); in experiment [5] (at 50.0 µM), 96.2% (active); in experiment [6] (setting [7]), 83% (active); in experiment [6] (setting [8]) it was 97% (active); in experiment [6] (at 50.0 µM), 94.5% (active).

The values are drawn from PubChem BioAssay (NCI).
